The list is not random: actives were taken first. Their share in the collection is about 27%.
CYP2C9 inh – blockers of cytochrome P450 2C9 activity – biochemical, luminescence, ADME assay, primary screen. CYP2C9 Supersomes, luciferin-H conversion. inhibition, % at 5 µM. 20% of 96,000 active. AID 777, 2007;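 active = blocking of liver enzyme CYP2C9 beyond about 50% at 5 µM, limit read from the data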
Target sequence (P11712 whole entry, looked up): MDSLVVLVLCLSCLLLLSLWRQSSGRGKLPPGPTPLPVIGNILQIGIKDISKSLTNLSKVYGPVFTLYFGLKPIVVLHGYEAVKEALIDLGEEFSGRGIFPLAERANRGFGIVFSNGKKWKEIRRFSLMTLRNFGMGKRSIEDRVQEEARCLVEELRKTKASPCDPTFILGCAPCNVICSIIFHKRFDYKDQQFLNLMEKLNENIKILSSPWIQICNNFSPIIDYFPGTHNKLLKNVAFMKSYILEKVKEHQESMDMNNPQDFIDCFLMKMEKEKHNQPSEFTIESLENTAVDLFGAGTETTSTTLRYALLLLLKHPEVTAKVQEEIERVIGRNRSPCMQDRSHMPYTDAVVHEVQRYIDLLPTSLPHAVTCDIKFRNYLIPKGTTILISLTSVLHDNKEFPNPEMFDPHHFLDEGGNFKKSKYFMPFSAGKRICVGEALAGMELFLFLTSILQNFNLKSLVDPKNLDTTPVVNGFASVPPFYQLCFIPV
CYP2C9 act – human CYP2C9 activators, primary screen, biochemical, luminescence. recombinant CYP2C9, luciferin-H conversion; stronger effect = higher value; factor 1 = untreated enzyme, 0 = blocked. activation factor at 5 µM. 1.4% of 96,000 active. AID 1024, 2008;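 active = activation factor of 2 or more for CYP2C9 at a 5 µM dose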;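 note: 0 = sulfaphenazole-blocked wells and 1 = vehicle-only wells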
CYP2C19 act – human CYP2C19 activators, primary screen, biochemical, luminescence; recombinant CYP2C19, luciferin-H EGE luminescence; stronger effect = higher value; 0 = fully inhibited enzyme, 1 = untreated enzyme; Cytochrome P450 2C19 (Homo sapiens), P33261; AID 1025, 2008; activation factor at 5 µM; 96,000 tested, under 10 active;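 active = activation factor of at least 2 at 5 µM in the primary screen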;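 note: 0 = wells with 2.5 mM tranylcypromine and 1 = vehicle-only wells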
CYP2C19 inh – blockers of cytochrome P450 2C19 activity – biochemical, luminescence, ADME assay, primary screen. CYP2C19 Supersomes, luciferin-H EGE luminescence, 30 min. P33261. AID 778, 2007. inhibition, % at 5 µM. 21% of 96,000 active;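 active = CYP2C19 inhibition above a set limit at 5 µM in the primary screen, cut at about 50% in these data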;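 note: plate controls were negative control wells for no effect and 2.5 mM tranylcypromine positive control for full effect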
Cav3 T inh – Cav3.2 calcium influx blockers – cell-based, Fluo-4 calcium fluorescence, FDSS, MLSMR library, primary screen. Voltage-dependent T-type calcium channel subunit alpha-1H (Homo sapiens), O95180. Cav3.2-expressing cells; stronger effect = lower value. B-score at 10 µM. 4% of 100,000 active. AID 449739, 2010;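 active = single-dose well whose peak fluorescence ratio is a statistical outlier from its plate by either plate-standardised score or position-corrected B-score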
Numbers without * were called inactive; · = no result given.

SMILES | CYP2C9 inh | CYP2C9 act | CYP2C19 act | CYP2C19 inh | Cav3 T inh
O=C(NCc1cccs1)C1CCCN(S(=O)(=O)c2cccs2)C1 (stereo not given) | 72* | 0.3 | 0.8 | 22 | 1.3
CCCOc1ccc(C(=O)N2CCN(c3ccc(NC(=O)CC)cc3Cl)CC2)cc1 | 86* | 0.1 | 0 | 96* | -0.41
O=C1CC(C(=O)NCc2ccccc2)C2(CCCC2)O1 (stereo not given) | 6 | 0.9 | 0.6 | 39 | 0.73
O=C(NC1CCCCC1)C(c1ccc2ncccc2c1)N(Cc1ccco1)C(=O)c1ccc2c(c1)OCCO2 (stereo not given) | 70* | 0.3 | 0.3 | 70* | -0.5
CCCC(C(=O)NC1CCCC1)N(CCCN1CCOCC1)C(=O)c1snc(C(N)=O)c1N (stereo not given) | 2 | 1 | 0.9 | 7 | -1.7
CCN(C(=O)Cn1c(=O)n(Cc2ccccc2)c(=O)c2ccccc21)c1cccc(C)c1 | 86* | 0.1 | 1 | 5 | -6.4*
CCN1CCCC1CN(Cc1cc2ccc(C)c(C)c2[nH]c1=O)C(=O)Nc1ccccc1OC (stereo not given) | 7 | 0.9 | 1 | -3 | 0.77
O=C1NN=C(c2ccc(Cl)cc2)CC1c1cccc(Cl)c1 (stereo not given) | 18 | 0.8 | 0.3 | 68* | -2.7
Nc1cc(Cl)ccc1Oc1ccc2ccccc2c1 | 27 | 0.7 | 0.3 | 71* | 0.79
CCn1c2ccccc2c2cc(NC(=O)c3ccc([N+](=O)[O-])cc3)ccc21 | -10 | 1.1 | 1 | 2 | 1.2
CC(C)(C)C(=O)Nc1nnc(SCc2ccc(F)cc2)s1 | 78* | 0.2 | 0.3 | 68* | -2.2
COc1ccc2nc(NC(=O)C(NS(=O)(=O)c3cccc4nsnc34)C(C)C)sc2c1 (stereo not given) | 74* | 0.3 | 0.6 | 41 | ·
Cc1[nH]n(-c2ccccc2)c(=O)c1-c1ccccc1 | 23 | 0.8 | 0.9 | 8 | 0.56
Nc1c(-c2ccc(Cl)cc2)cnn1C1CCS(=O)(=O)C1 (stereo not given) | -6 | 1.1 | 1 | -1 | 0.99
N#Cc1c(SCc2ccc(Cl)cc2)sc(C(=O)c2ccccc2)c1N | 36 | 0.6 | 0.8 | 16 | -0.63
Cn1c(=O)[nH]c(=O)c2c1nc(N1CCN(c3cccc(Cl)c3)CC1)n2CCCc1ccccc1 | 16 | 0.8 | 0.9 | 10 | 0.039
CCCSc1nc(N)cc(=O)[nH]1 | -3 | 1 | 0.9 | 6 | 0.074
CC1CCc2nn(CC(=O)Nc3c(F)cc(F)cc3Br)cc2C1 (stereo not given) | 62* | 0.4 | 0.6 | 43 | -0.77
O=C(Nc1ccccc1)OC(CN1CCCCC1)C(F)(F)F (stereo not given) | 23 | 0.8 | 0.6 | 43 | -1.5
Cn1c(Cn2cnc3ccccc32)nnc1SCc1ccccc1 | 23 | 0.8 | 0.7 | 33 | 0.54
COc1ccc(NC(=O)C2CC(=O)OC2(C)C)cc1 (stereo not given) | -11 | 1.1 | 0.9 | 10 | -3.5
O=P1(c2ccccc2)C=Cn2c1cc1c2CCCC1 (stereo not given) | · | · | · | · | 0.35
CC(C)NC(=O)Nc1cccs1 | · | · | · | · | 0.032
C=CCNC(=O)NC(=O)COC(=O)COc1ccc(Br)cc1F | 0 | 1 | 1 | -3 | 0.16
CSc1nc(NC(C)C)nc(N2CCOCC2)n1 | 16 | 0.8 | 0.8 | 19 | -0.35
SMILES | CYP2C9 inh | CYP2C9 act | CYP2C19 act | CYP2C19 inh | Cav3 T inh
O=C(CNC(=O)Cc1ccccc1)NCC(=O)OCc1ccc(C(=O)c2ccccc2)cc1 | 21 | 0.8 | 1 | 2 | -2.5
CCc1cc(=O)oc2cc(C)c(CN3CCCC(C)C3)c(O)c12 (stereo not given) | 38 | 0.6 | 0.6 | 44 | 0.036
COc1ccc(-n2nnnc2-c2cnc(N3CCCC3)nc2C(F)(F)F)cc1 | 64* | 0.4 | 0.1 | 88* | -3
Brc1ccc(OCc2ccccc2)c(CNCc2ccncc2)c1 | 84* | 0.2 | 0 | 99* | 0.17
c1cncc(-c2nnc(SCc3cccc4ccccc34)o2)c1 | -39 | 1.4 | 0.5 | 46 | ·
CCCCNC(=O)Cn1c2c(c(-c3ccccc3Cl)cc1=O)CCC2 | 78* | 0.2 | 0.4 | 61* | 1
c1ccc(Cn2c(CNc3nc4ccccc4n3CCN3CCCCC3)nc3ccccc32)cc1 | · | · | · | · | -3.8*
O=c1cc(N2CCN(c3cccc(Cl)c3)CC2)[nH]c(=O)n1C1CCCCC1 | 25 | 0.8 | 0.5 | 49 | 0.19
COc1cc(C(=O)N/N=C/c2ccsc2C)cc(OC)c1OC | 3 | 1 | 1 | 4 | -0.37
Cc1ccc(CCC(=O)Nc2ccc(S(N)(=O)=O)cc2)o1 | -19 | 1.2 | 1.2 | -17 | 0.11
O=C(CN(c1ccc(F)cc1)S(=O)(=O)c1ccc2c(c1)OCCO2)NCc1cccnc1 | 84* | 0.2 | 0.1 | 94* | 0.77
COC(=O)CSc1nc(N)c(C#N)c(-c2ccco2)c1C#N | 15 | 0.8 | 1.1 | -7 | -0.15
Cc1ccc(C(=O)N2CCN(c3cc4c(cc3[N+](=O)[O-])n(C)c(=O)n4C)CC2)cc1 | 36 | 0.6 | 1 | 0 | 0.9
CCC(C)C(NC(=O)[C@@H](NC(=O)c1ccccc1F)C(C)C)C(=O)OC (stereo not given in full) | 2 | 1 | 0.9 | 11 | 2
Cc1ccc(C(=O)CSc2nc3ccccc3c(=O)[nH]2)cc1 | 75* | 0.3 | 0.6 | 43 | 0.16
N#CC1=C(N)OC2=C(C(=O)CCC2)C1C1C=CCCC1 (stereo not given) | 73* | 0.3 | 0.2 | 84* | ·
Cc1sc(-c2ccncc2)nc1OC(=O)c1cc(Cl)cc(Cl)c1 | 68* | 0.3 | 0.5 | 53* | -0.53
C=CCn1c(N(C)C)nc2c1c(=O)[nH]c(=O)n2C | · | · | · | · | 0.76
COc1ccc(C(=O)c2c(C(F)(F)F)oc3c2C(=O)c2ccccc2C3=O)cc1OC | 43 | 0.6 | 0.3 | 67* | 0.77
COC(=O)C1=C(C)NC(C)=C(C(=O)OC)C1C1CC=CCC1 (stereo not given) | · | · | · | · | -2.8
NC(=O)C1=NOC(CNc2ncc(C(F)(F)F)cc2Cl)C1 (stereo not given) | -171 | 2.7* | 0.9 | 10 | 0.047
O=C(N/N=C/c1ccc(O)cc1)c1csc2ccccc12 | -199 | 3* | 0.8 | 19 | -0.77
Cc1cc[n+]2c3c(cccc13)CCC2 | 5 | 1 | 1 | 5 | 0.51
